Laboratory results from PMC7862700, “An all-to-all approach to the identification of sequence-specific readers for epigenetic DNA modifications on cytosine”.

How the values were obtained:
Experiment in all cases: DAPPL (digital affinity profiling via proximity ligation, sequencing); 10 mM Tris-HCl pH 7.5, 50 mM NaCl, 1 mM DTT, 4% glycerol, room temperature, 30 min; GST-TFs on glutathione beads, 16-mer random dsDNA library, 0.1% formaldehyde crosslink after washing; high values mean tight binding
Conditions in all cases: protein: recombinant; tags: N-terminal GST; dsDNA, one strand shown
ERF = molecular target: T1, ERF (Homo sapiens, UniProt P50548 1-548)
T1 sequence: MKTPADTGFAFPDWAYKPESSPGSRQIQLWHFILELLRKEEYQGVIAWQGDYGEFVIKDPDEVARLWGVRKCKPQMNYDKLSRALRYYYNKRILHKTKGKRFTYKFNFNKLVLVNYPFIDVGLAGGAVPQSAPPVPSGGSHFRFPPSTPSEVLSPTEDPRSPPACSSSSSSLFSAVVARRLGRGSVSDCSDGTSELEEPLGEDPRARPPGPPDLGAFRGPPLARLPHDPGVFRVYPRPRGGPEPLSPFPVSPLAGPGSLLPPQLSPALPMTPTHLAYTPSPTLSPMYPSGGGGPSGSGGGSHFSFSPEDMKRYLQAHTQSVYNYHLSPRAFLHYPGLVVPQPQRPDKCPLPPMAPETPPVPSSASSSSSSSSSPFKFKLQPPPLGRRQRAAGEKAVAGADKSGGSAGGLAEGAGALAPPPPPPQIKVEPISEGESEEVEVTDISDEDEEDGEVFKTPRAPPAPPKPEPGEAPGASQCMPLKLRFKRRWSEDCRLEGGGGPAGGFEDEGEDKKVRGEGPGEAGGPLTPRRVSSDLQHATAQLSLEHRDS
Method in brief: (§1)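 Each value of binding signal is a hexamer's read frequency for a factor divided by the same hexamer's frequency in the tag-only sample. Barcoded, bead-captured GST fusions of human transcription factors made in yeast were pooled with that sample and incubated with 200 nmole of a random double-stranded 16-mer DNA library in Tris/NaCl/DTT/glycerol buffer at room temperature for 30 min. Washing, 0.1% formaldehyde crosslinking, proximity ligation, PCR and Illumina NextSeq500 sequencing followed.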

ETV3L = molecular target: T2, ETV3L (Homo sapiens, UniProt Q6ZN32 1-361)
T2 sequence: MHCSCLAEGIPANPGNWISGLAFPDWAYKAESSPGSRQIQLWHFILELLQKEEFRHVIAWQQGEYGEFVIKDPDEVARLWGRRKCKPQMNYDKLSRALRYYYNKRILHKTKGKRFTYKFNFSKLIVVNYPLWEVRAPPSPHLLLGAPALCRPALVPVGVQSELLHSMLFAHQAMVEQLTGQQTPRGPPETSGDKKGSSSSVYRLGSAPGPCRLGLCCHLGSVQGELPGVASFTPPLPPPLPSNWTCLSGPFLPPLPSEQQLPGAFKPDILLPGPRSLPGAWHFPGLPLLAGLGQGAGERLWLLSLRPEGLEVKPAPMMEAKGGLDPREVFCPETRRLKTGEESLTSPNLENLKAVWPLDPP
Method in brief: as §1

ETS2 = molecular target: T3, ETS2 (Homo sapiens, UniProt P15036 1-469)
T3 sequence: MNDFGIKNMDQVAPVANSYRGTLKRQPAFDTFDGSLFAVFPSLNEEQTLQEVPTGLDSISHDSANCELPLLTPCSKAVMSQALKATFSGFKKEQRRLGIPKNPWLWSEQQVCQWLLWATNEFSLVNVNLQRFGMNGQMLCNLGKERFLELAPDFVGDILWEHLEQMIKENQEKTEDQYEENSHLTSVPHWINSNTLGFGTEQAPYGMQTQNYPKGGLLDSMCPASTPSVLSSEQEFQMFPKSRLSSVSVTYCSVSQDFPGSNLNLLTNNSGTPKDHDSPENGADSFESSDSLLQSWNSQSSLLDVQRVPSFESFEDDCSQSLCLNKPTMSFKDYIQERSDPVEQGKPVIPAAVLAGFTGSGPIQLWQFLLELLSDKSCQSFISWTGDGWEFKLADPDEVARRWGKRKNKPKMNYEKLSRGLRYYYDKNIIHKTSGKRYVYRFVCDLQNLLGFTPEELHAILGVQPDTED
Method in brief: as §1

SPDEF = molecular target: T4, SPDEF (Homo sapiens, UniProt O95238 1-335)
T4 sequence: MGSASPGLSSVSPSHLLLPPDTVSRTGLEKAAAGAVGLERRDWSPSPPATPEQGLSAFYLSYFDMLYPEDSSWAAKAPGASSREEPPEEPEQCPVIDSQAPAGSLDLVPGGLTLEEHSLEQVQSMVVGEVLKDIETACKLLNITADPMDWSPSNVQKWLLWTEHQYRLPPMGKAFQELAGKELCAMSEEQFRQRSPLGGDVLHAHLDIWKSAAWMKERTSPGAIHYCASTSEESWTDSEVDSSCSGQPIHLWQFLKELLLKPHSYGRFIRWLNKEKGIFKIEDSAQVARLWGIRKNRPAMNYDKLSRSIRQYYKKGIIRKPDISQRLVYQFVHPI
Method in brief: as §1

ETV7 = molecular target: T5, ETV7 (Homo sapiens, UniProt Q9Y603 1-341)
T5 sequence: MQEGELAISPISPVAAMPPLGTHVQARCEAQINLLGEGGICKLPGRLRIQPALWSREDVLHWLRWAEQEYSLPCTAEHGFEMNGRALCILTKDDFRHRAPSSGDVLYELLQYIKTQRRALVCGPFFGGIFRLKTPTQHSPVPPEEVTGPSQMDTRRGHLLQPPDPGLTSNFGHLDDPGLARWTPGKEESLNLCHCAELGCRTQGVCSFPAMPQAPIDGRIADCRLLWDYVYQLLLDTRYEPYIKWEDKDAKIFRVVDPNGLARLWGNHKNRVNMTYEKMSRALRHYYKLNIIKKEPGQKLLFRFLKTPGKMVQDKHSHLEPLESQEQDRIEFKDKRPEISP
Method in brief: as §1

ELF5 = molecular target: T6, ELF5 (Homo sapiens, UniProt Q9UKW6-2 1-255)
T6 sequence: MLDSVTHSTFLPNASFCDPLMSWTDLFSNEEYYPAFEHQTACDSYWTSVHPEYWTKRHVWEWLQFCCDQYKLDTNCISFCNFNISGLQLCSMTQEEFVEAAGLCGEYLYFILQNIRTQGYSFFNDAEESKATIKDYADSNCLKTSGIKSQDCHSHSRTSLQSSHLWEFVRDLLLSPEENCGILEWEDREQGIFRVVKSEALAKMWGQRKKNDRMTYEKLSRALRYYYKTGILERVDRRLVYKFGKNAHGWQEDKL
Method in brief: as §1

ETV3 = molecular target: T7, ETV3 (Homo sapiens, UniProt P41162-2 1-143)
T7 sequence: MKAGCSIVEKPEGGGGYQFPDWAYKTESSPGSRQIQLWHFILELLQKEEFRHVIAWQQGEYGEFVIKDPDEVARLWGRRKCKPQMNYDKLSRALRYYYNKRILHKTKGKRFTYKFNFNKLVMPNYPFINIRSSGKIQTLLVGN
Method in brief: as §1

ETV6 = ETV6 (Homo sapiens, UniProt P41212 1-452)
ETV6, sequence (P41212 whole entry): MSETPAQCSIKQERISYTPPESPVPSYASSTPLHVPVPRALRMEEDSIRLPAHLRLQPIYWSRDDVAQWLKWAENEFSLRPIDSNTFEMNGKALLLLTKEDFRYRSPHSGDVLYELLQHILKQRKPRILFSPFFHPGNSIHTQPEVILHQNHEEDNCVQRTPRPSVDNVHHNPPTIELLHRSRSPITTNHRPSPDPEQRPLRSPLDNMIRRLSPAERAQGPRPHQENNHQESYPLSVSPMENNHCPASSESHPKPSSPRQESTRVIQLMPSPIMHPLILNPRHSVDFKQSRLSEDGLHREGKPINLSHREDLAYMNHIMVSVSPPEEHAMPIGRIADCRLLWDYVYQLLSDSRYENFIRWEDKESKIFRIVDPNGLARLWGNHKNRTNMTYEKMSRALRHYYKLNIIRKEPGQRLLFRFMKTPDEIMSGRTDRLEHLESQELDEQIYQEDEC
Method in brief: as §1

Sequence | binding signal (ERF) | binding signal (ETV3L) | binding signal (ETS2) | binding signal (SPDEF) | binding signal (ETV7) | binding signal (ELF5) | binding signal (ETV3) | binding signal (ETV6)
CTTCCC | 1.94 fold enrichment (6-mer frequency, TF over GST control) | 2.18 fold enrichment (6-mer frequency, TF over GST control) | 2.32 fold enrichment (6-mer frequency, TF over GST control) | 2.14 fold enrichment (6-mer frequency, TF over GST control) | 1.95 fold enrichment (6-mer frequency, TF over GST control) | 3.61 fold enrichment (6-mer frequency, TF over GST control) | 2.3 fold enrichment (6-mer frequency, TF over GST control) | 2.54 fold enrichment (6-mer frequency, TF over GST control)
CTTCAC | 1.44 fold enrichment (6-mer frequency, TF over GST control) | 1.44 fold enrichment (6-mer frequency, TF over GST control) | 1.36 fold enrichment (6-mer frequency, TF over GST control) | 1.4 fold enrichment (6-mer frequency, TF over GST control) | 1.45 fold enrichment (6-mer frequency, TF over GST control) | 1.38 fold enrichment (6-mer frequency, TF over GST control) | 1.45 fold enrichment (6-mer frequency, TF over GST control) | 1.43 fold enrichment (6-mer frequency, TF over GST control)
TTTCGG | 1.17 fold enrichment (6-mer frequency, TF over GST control) | 1.22 fold enrichment (6-mer frequency, TF over GST control) | 1.24 fold enrichment (6-mer frequency, TF over GST control) | 1.21 fold enrichment (6-mer frequency, TF over GST control) | 1.28 fold enrichment (6-mer frequency, TF over GST control) | 1.21 fold enrichment (6-mer frequency, TF over GST control) | 1.16 fold enrichment (6-mer frequency, TF over GST control) | 1.19 fold enrichment (6-mer frequency, TF over GST control)
GCCTAC | 1.12 fold enrichment (6-mer frequency, TF over GST control) | 1.29 fold enrichment (6-mer frequency, TF over GST control) | 1.23 fold enrichment (6-mer frequency, TF over GST control) | 1.12 fold enrichment (6-mer frequency, TF over GST control) | 1.08 fold enrichment (6-mer frequency, TF over GST control) | 1.17 fold enrichment (6-mer frequency, TF over GST control) | 1.3 fold enrichment (6-mer frequency, TF over GST control) | 1.19 fold enrichment (6-mer frequency, TF over GST control)
GCCTTG | 1.16 fold enrichment (6-mer frequency, TF over GST control) | 1.34 fold enrichment (6-mer frequency, TF over GST control) | 1.25 fold enrichment (6-mer frequency, TF over GST control) | 1.13 fold enrichment (6-mer frequency, TF over GST control) | 1.3 fold enrichment (6-mer frequency, TF over GST control) | 1.17 fold enrichment (6-mer frequency, TF over GST control) | 1.14 fold enrichment (6-mer frequency, TF over GST control) | 1.16 fold enrichment (6-mer frequency, TF over GST control)
ATTTCA | 1.22 fold enrichment (6-mer frequency, TF over GST control) | 1.16 fold enrichment (6-mer frequency, TF over GST control) | 1.22 fold enrichment (6-mer frequency, TF over GST control) | 1.28 fold enrichment (6-mer frequency, TF over GST control) | 1.13 fold enrichment (6-mer frequency, TF over GST control) | 1.25 fold enrichment (6-mer frequency, TF over GST control) | 1.23 fold enrichment (6-mer frequency, TF over GST control) | 1.27 fold enrichment (6-mer frequency, TF over GST control)
TAACTG | 1.11 fold enrichment (6-mer frequency, TF over GST control) | 1.23 fold enrichment (6-mer frequency, TF over GST control) | 1.31 fold enrichment (6-mer frequency, TF over GST control) | 1.2 fold enrichment (6-mer frequency, TF over GST control) | 1.28 fold enrichment (6-mer frequency, TF over GST control) | 1.16 fold enrichment (6-mer frequency, TF over GST control) | 1.25 fold enrichment (6-mer frequency, TF over GST control) | 1.26 fold enrichment (6-mer frequency, TF over GST control)
AATTAT | 1.15 fold enrichment (6-mer frequency, TF over GST control) | 1.26 fold enrichment (6-mer frequency, TF over GST control) | 1.27 fold enrichment (6-mer frequency, TF over GST control) | 1.24 fold enrichment (6-mer frequency, TF over GST control) | 1.23 fold enrichment (6-mer frequency, TF over GST control) | 1.24 fold enrichment (6-mer frequency, TF over GST control) | 1.28 fold enrichment (6-mer frequency, TF over GST control) | 1.2 fold enrichment (6-mer frequency, TF over GST control)
ACTACC | 1.72 fold enrichment (6-mer frequency, TF over GST control) | 1.6 fold enrichment (6-mer frequency, TF over GST control) | 1.7 fold enrichment (6-mer frequency, TF over GST control) | 1.61 fold enrichment (6-mer frequency, TF over GST control) | 1.55 fold enrichment (6-mer frequency, TF over GST control) | 1.76 fold enrichment (6-mer frequency, TF over GST control) | 1.7 fold enrichment (6-mer frequency, TF over GST control) | 1.74 fold enrichment (6-mer frequency, TF over GST control)
CTGGAT | 1.43 fold enrichment (6-mer frequency, TF over GST control) | 1.5 fold enrichment (6-mer frequency, TF over GST control) | 1.4 fold enrichment (6-mer frequency, TF over GST control) | 1.42 fold enrichment (6-mer frequency, TF over GST control) | 1.22 fold enrichment (6-mer frequency, TF over GST control) | 1.3 fold enrichment (6-mer frequency, TF over GST control) | 1.37 fold enrichment (6-mer frequency, TF over GST control) | 1.21 fold enrichment (6-mer frequency, TF over GST control)
ACTTCG | 1.52 fold enrichment (6-mer frequency, TF over GST control) | 1.27 fold enrichment (6-mer frequency, TF over GST control) | 1.36 fold enrichment (6-mer frequency, TF over GST control) | 1.3 fold enrichment (6-mer frequency, TF over GST control) | 1.26 fold enrichment (6-mer frequency, TF over GST control) | 1.32 fold enrichment (6-mer frequency, TF over GST control) | 1.42 fold enrichment (6-mer frequency, TF over GST control) | 1.36 fold enrichment (6-mer frequency, TF over GST control)
GTCCTA | 1.32 fold enrichment (6-mer frequency, TF over GST control) | 1.12 fold enrichment (6-mer frequency, TF over GST control) | 1.11 fold enrichment (6-mer frequency, TF over GST control) | 1.29 fold enrichment (6-mer frequency, TF over GST control) | 1.29 fold enrichment (6-mer frequency, TF over GST control) | 1.14 fold enrichment (6-mer frequency, TF over GST control) | 1.25 fold enrichment (6-mer frequency, TF over GST control) | 1.13 fold enrichment (6-mer frequency, TF over GST control)
AAATAC | 1.48 fold enrichment (6-mer frequency, TF over GST control) | 1.35 fold enrichment (6-mer frequency, TF over GST control) | 1.39 fold enrichment (6-mer frequency, TF over GST control) | 1.41 fold enrichment (6-mer frequency, TF over GST control) | 1.5 fold enrichment (6-mer frequency, TF over GST control) | 1.52 fold enrichment (6-mer frequency, TF over GST control) | 1.39 fold enrichment (6-mer frequency, TF over GST control) | 1.49 fold enrichment (6-mer frequency, TF over GST control)
AAATGA | 1.42 fold enrichment (6-mer frequency, TF over GST control) | 1.29 fold enrichment (6-mer frequency, TF over GST control) | 1.29 fold enrichment (6-mer frequency, TF over GST control) | 1.18 fold enrichment (6-mer frequency, TF over GST control) | 1.42 fold enrichment (6-mer frequency, TF over GST control) | 1.25 fold enrichment (6-mer frequency, TF over GST control) | 1.43 fold enrichment (6-mer frequency, TF over GST control) | 1.47 fold enrichment (6-mer frequency, TF over GST control)
CCACTT | 1.9 fold enrichment (6-mer frequency, TF over GST control) | 1.79 fold enrichment (6-mer frequency, TF over GST control) | 1.84 fold enrichment (6-mer frequency, TF over GST control) | 1.69 fold enrichment (6-mer frequency, TF over GST control) | 1.78 fold enrichment (6-mer frequency, TF over GST control) | 1.89 fold enrichment (6-mer frequency, TF over GST control) | 1.97 fold enrichment (6-mer frequency, TF over GST control) | 1.85 fold enrichment (6-mer frequency, TF over GST control)
